# A selection: hits, their analogues and other compounds. The true share with any hit is near 7%.
# ATXN viability = reduces viability in counter-screen for ATXN expression inhibitors; AID 651635; S2 cells (HEK-293 line with an ATXN2-luciferase reporter) viability, CellTiter-Fluor protease fluorescence, 24 h; hit rate 0.49% among 400,000; Potency, µM (highest dose often 56.7 µM), hits mostly cytotoxic; note: potency is the fitted concentration of half-maximal effect; nearly all actives have a fitted effect of over 40% in size
# Integrin act MD = activates integrin-mediated alleviation for muscular dystrophy; hit rate 0.064% among 350,000; Potency, µM (titrated, usually from 38.3 µM), for inactives: at the top dose activation, hits mostly activators; alpha7betagal myoblasts, beta-gal FDG fluorescence, 48 h;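 note: potency is the fitted concentration of half-maximal effect; 100% = response of the positive control SU9516; nearly all actives have a fitted effect of over 60% in size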
#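 Alpha7betagal+/- myoblasts (passage 13) were plated 16-24 hr, then exposed to compounds (1:260 dilution of DMSO stock) for 48 hours at 37C. After MPER lysis, β-galactosidase reporter activity was read as FDG fluorescence (ex 480/em 540) after 30 minutes.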
# D3 antag = antagonists of human D3 dopamine receptor | P35462 | D3R cells, DiscoveRx beta-arrestin luminescence, antagonist mode; active compounds read low | max response, negative = inhibition, % | hit rate 2.5% among 360,000; in the data active = max response below about -50%; inconclusive = no clear call, values can overlap the other calls; note: % is set by controls: 0 for no effect and ±100 for the full control effect
# Target sequence (P35462 whole entry, looked up): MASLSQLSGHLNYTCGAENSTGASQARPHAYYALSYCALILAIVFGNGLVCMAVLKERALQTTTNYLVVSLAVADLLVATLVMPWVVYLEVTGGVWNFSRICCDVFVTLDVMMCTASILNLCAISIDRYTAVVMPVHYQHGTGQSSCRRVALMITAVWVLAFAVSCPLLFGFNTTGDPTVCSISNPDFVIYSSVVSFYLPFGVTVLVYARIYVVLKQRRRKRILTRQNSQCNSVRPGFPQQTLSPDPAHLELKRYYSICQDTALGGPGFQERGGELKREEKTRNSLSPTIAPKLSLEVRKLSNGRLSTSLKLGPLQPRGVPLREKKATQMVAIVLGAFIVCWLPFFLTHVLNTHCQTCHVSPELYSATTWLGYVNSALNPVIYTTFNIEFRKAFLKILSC
#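 Cells expressing the human receptor were seeded at 1500 cells/well, incubated overnight at 37 degrees C in 5% CO2, then exposed to library compounds with dopamine controls for 90 minutes at 37 degrees C before luminescent detection.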
# IL-1B inflam inh = blocks inflammasome-driven IL-1 beta release; hit rate 4.7% among 360,000; THP-1 LPS/ATP IL-1B secretion, AlphaLISA, 16 h; active compounds read low; activity change, % at 57.5 µM; in the data active = activity change below about -50%; inconclusive = mostly about -30% to -49%; note: % is set by controls: 0 for no effect and ±100 for the full control effect
#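 Secreted IL-1B measured by AlphaLISA bead assay after 16 h compound exposure of THP-1 cells; compounds (final up to 57.5 uM) added 1 h before LPS (250 ng/mL) and ATP (1.25 mM) stimulation; lower signal means less secretion.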
# ATXN2 expr inh = inhibitors of ATXN2 expression; HEK-293 ATXN2-luciferase reporter, luminescence, 24 h; Potency, µM (highest dose often 57 µM), inactives show at the top dose activity change, negative = inhibition, usual class: inhibitors; hit rate 0.72% among 360,000; AID 1745845; note: potency is the fitted concentration of half-maximal effect; % is set by controls: 0 for no effect and ±100 for the full control effect; nearly all actives have a fitted effect of over 55% in size
#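 ATXN2-luciferase reporter cells (luciferase flanked by upstream and downstream ATXN2 gene portions) were treated 24 h at 37 °C with compounds at up to 57 uM. SteadyGlo luminescence gave expression; GF-AFC fluorescence gave viability.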
# DRD3 agonist = D3 dopamine receptor (human) agonism; D3R DiscoveRx beta-arrestin cells, luminescence, 90 min; max activation, %; hit rate 0.58% among 410,000; P35462; AID 652048; in the data active = max activation above about 30%; note: 0% is about no effect
#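 Cells at 1500/well, incubated overnight, then treated with pinned compounds (dopamine as control) for 90 min at 37 degrees C. DiscoveRx reagent added for 30 - 60 minutes at room temperature; luminescence read.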
# Numbers without * were called inactive; i = inactive; ? = inconclusive; . = not tested or not shown. Unless noted, calls come from the whole dose curve; as a rule, active = well fitted curve in the direction sought with a large enough effect; inconclusive = small, poorly fitted or top-dose-only effect, or another doubt; inactive = no such curve, though single readings can be large; an effect the other way counts as inactive or inconclusive.
SMILES,ATXN viability,Integrin act MD,D3 antag,IL-1B inflam inh,ATXN2 expr inh,DRD3 agonist
Cc1cccc(C(=O)N/N=C/c2ccc(OCC(=O)N3CCCCC3)cc2)c1,i,-5%,-13,10,15%,-4
COc1ccccc1-c1cc(NC=O)c2ncc(-c3ccc(F)cc3)n2c1,i,.,0,-23,?,-9
CN1CCN(C(=O)CN(c2cccc(Cl)c2)S(=O)(=O)c2ccccc2)CC1,i,-22%,-14,-1,2%,-4
COc1ccc(OC)c(-n2c(=O)c3ccccc3c3ccccc3c2=O)c1,i,22%,-29,-89*,-9%,17
CCOC(=O)NC(=O)CSc1nc(-c2ccc(C)c(C)c2)cn1-c1ccccc1,i,-41%,-2,-61*,52%,1
Oc1c(CN2CCOCC2)cc(COCc2ccccc2)c2cccnc12,i,-53%,-67*,19,5.6µM*,-23
Cc1ccc(-c2csc3ncnc(Nc4ccc(N5CCOCC5)cc4)c23)cc1,?,24%,-9,-75*,?,3
O=C(Cc1ccc(F)cc1)NC1CCS(=O)(=O)C1 (stereo not drawn),i,11%,1,-5,12%,-5
CCOC(=O)c1cc(C)sc1NC(=O)CSC1=NCCS1,i,-55%,-1,-61*,-11%,9
Cc1oc(-c2ccc(Cl)cc2)nc1CN1CCC(C(=O)NCC2CCCO2)CC1 (stereo not drawn),i,-15%,-3,?,-9%,0
COC(=O)[C@H](Cc1ccccc1)NC(=O)N1Cc2ccccc2C[C@H]1C(=O)OC,i,5%,35,-7,.,3
COc1cc(C(=O)N(C)C2CCCN(Cc3ccccc3F)C2)cc(OC)c1OC (stereo not drawn),i,-13%,-11,15,-13%,-8
C/C(=C\CNc1ncnc2nc[nH]c12)CO,i,23%,0,-7,-14%,-21
O=c1cc(-c2ccco2)oc2ccc(Cl)cc12,?,13%,0,-5,48%,2
CN1CCC(N(C)C(=O)c2ccc(Cl)c(S(=O)(=O)N3CCc4ccccc43)c2)CC1,i,-24%,-5,-50*,?,-2
COc1cc(CNCCCN2CCOCC2)cc(Br)c1OCc1ccc(Cl)cc1,.,-60%,-23,0,21µM*,-14
CC1(C(=O)O)CCC(C(=O)NNC(=O)c2ccccc2O)C1(C)C (stereo not drawn),i,-1%,19,16,-1%,5
CC1(C)CC2c3cccc(C(=O)O)c3C(=O)N2c2c1ccc1ccccc21 (stereo not drawn),i,25%,-7,42,15%,-1
CC(=O)N1CCc2cc(Br)cc(S(=O)(=O)CCC(=O)N3CCN(c4ccc(F)cc4)CC3)c21,i,.,.,.,-2%,8
Cc1cnc(C(=O)OC(C)C(=O)NC2CCCc3ccccc32)cn1 (stereo not drawn),i,-9%,-14,11,-15%,1
CN(C)C(=O)c1ccc(-c2cc(C(F)(F)F)nn2C)s1,i,6%,14,.,50%,5
CCCCc1c(-c2ccccc2OC)ncn1CCc1cccc(F)c1,?,.,-18,-16,?,-7
COc1ccc(C(=O)OC(COc2ccccc2)Cn2ccnc2)cc1 (stereo not drawn),i,11%,-18,-90*,-4%,-6
COc1cc2nc(Nc3ccc(C)c(C)c3)nc(N)c2cc1OC,?,-76%,1,-98*,?,1
COCCNC(=O)C1(C)CCCN(C(=O)c2ccccc2)C1 (stereo not drawn),i,.,26,26,6%,1
CCOC(=O)C1(CCOc2ccccc2)CCN(Cc2cccc(-n3cccn3)c2)CC1,?,?,-60*,3,.,-11
O=c1c2c(-c3ccc(Cl)cc3)csc2ncn1/N=C/c1cccc([N+](=O)[O-])c1O,?,10%,-61*,113,-35%,-23
Cc1c(Cl)cccc1NC(=O)CSc1ncnc2c1sc1ccccc12,i,.,.,.,4%,4

# Compound activity: PubChem BioAssay, National Center for Advancing Translational Sciences (NCATS)
